GPR151 activ: activators of human GPR151, primary screen, cell-based, PathHunter beta-arrestin, luminescence; PathHunter beta-arrestin GPR151 cells; G-protein coupled receptor 151 (Homo sapiens), Q8TDV0; hit rate 1% among 650,000; activation, % at 11.2 µM; in the data active means activation above about 4.9%
FBW7 act: FBW7 E3 ligase activators, primary screen, biochemical, AlphaScreen, human; F-box/WD repeat-containing protein 7 (Homo sapiens), Q969H0; AlphaScreen FBW7–phospho-cyclin E peptide binding, activator screen; normalized activity (activation), % at 26.1 µM; hit rate 0.13% among 650,000; in the data active means normalized activity above about 1.9%;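 further: purified mutant Fbw7 with reduced substrate affinity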
Target sequence (Q969H0 whole entry, looked up): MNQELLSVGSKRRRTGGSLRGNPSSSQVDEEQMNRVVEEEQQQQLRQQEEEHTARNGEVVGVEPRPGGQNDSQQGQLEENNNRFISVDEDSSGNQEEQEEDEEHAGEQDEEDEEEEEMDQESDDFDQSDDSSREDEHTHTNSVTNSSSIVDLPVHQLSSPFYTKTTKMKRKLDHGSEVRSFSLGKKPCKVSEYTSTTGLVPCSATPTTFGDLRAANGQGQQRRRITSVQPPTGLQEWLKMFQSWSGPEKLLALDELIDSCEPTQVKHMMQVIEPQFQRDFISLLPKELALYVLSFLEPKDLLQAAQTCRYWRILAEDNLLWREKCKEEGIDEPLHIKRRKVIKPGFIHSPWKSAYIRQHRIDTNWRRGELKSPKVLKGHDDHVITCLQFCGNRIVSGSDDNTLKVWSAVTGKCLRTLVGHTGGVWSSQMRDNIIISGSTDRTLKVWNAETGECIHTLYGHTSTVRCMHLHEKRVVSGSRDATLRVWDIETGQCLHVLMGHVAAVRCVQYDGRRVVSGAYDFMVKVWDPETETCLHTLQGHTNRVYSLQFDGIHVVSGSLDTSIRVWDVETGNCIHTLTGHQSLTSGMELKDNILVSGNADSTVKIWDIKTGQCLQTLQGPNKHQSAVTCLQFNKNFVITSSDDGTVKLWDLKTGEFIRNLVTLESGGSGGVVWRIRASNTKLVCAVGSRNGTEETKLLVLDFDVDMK
MITF inh: MITF inhibitors, primary screen, biochemical, AlphaScreen, human | Microphthalmia-associated transcription factor (Homo sapiens), O75030 | AlphaScreen MITF homodimerization, bead proximity signal | inhibition, % at 2.6 µM | hit rate 0.91% among 650,000 | AID 1259374, 2018; in the data active means inhibition above about 50%
TEAD-YAP block: TEAD-YAP interaction inhibition, primary screen, TEAD-YAP interaction inhibitor project, luminescence, HEK-TIYL cells | TEAD-Gal4/YAP UAS-luciferase luminescence | inhibition, % at 9.12 µM | hit rate 1.4% among 640,000 | AID 1259422, 2018; in the data active means inhibition above about 32%
Each line names hits and unclear results; the compound was inactive in the other large screens; ! = a repeat was not active. The list is not random: actives were taken first. Their share in the collection is about 3.5%.

Cc1nc(C)n(-c2ccc(Nc3cc(-n4cc(C)c(Nc5ccccc5)n4)ccn3)cc2)n1	FBW7 act 1.9
CCc1c(C)nc2sc(C(=O)c3ccc(Br)cc3)c(N)c2c1C	none
Cc1cc(C)c(C#N)c(SCC(=O)Nc2ccccc2C(=O)O)n1	none
Cc1ccc(C)c(Nc2cc(C)nc(-c3ccccc3O)n2)c1	TEAD-YAP block 41
CN(C)/C=C1/S/C(=N/S(=O)(=O)c2ccccc2)N(C2CCCCC2)C1=O	FBW7 act 2.5
CC(=O)N1c2ccccc2NC2=C(C(=O)CCC2)C1c1cccs1 (centres undefined)	TEAD-YAP block 49
COc1cc(OC)c(C(=O)N2CCN(Cc3ccc4c(c3)OCO4)CC2)cc1OC	none
CCc1nc2ccccc2c(C(=O)OCC(=O)Nc2ccc(C(N)=O)cc2)c1C	none
Nc1cccc(-c2nc(NCCN3CCOCC3)c3ncn(-c4ccsc4)c3n2)c1	TEAD-YAP block 53
c1ccc(Nc2nc3nonc3nc2N2CCCCCC2)cc1	TEAD-YAP block 37
CC(=O)Nc1nonc1-c1nc2ccccc2n1Cc1cccc(C(F)(F)F)c1	none
O=c1[nH]c(N2CCCC2)nc2c1CN(Cc1nnnn1C1CCCCC1)CC2	none
CCCCCCCc1c2c(C)c(C(=O)OCC)nc-2cc2n1CC(C)=C2C	TEAD-YAP block 42
COC(=O)C1=CN(C(C)C)C=C(C(=O)OC)C1c1ccc(Br)cc1	none
COCc1ccc(C(=O)N2CCCC(CCC(=O)N(C)CCc3ccccn3)C2)s1 (centres undefined)	none
Cn1c(CS(=O)(=O)c2ccccc2)c(C#N)c2ccccc21	TEAD-YAP block 34
COc1ccc(CNC(=O)c2cc(-c3ccc(O)cc3)on2)cc1	TEAD-YAP block 38.5
Cc1cc(N2CCN(c3ncccn3)CC2)nc2ccc(NC(=O)c3ccncc3)cc12	TEAD-YAP block 47.9
O=C(Nc1ccccc1Cl)c1cc([N+](=O)[O-])ccc1O	TEAD-YAP block 60.4
COc1cc(NC(=S)NCCc2ccc(S(N)(=O)=O)cc2)cc(OC)c1	none
CC(=O)N1CCc2cc(Br)cc(S(=O)(=O)NCCCN3CCCCC3)c21	none
CCOCCn1c(=NC(=O)c2ccc([N+](=O)[O-])s2)sc2cccc(OC)c21	none
COc1ccc(C2Nc3ccc(C(=O)c4ccccc4)cc3NC3=C2C(=O)CCC3)cc1 (centres undefined)	TEAD-YAP block 39.0
Cc1ccc(C(=O)N2CCN(c3ccc([N+](=O)[O-])cc3)CC2C)cc1 (centres undefined)	TEAD-YAP block 39
COC(=O)c1ccccc1NC(=O)c1ccc(NC(=O)c2cccc(OC(C)=O)c2)cc1	none
N=C(N)c1ccc(OCCCCCOc2ccc(C(=N)N)cc2)cc1	TEAD-YAP block 44!
CCOc1ccccc1NC(=O)Nc1ccc(F)cc1C	none
CCc1ccc(/C=N/NC(=O)c2ccoc2C)cc1	none
COc1ccc(-n2nc(C(=O)NCC(=O)Nc3cc(OC)c(OC)c(OC)c3)c3ccccc3c2=O)cc1Cl	TEAD-YAP block 50
CCNc1nc(NCC)nc(Sc2ccc([N+](=O)[O-])cc2[N+](=O)[O-])n1	TEAD-YAP block 51
COc1ccc(-c2nc(-c3ccccn3)no2)cc1	TEAD-YAP block 97
COc1ccc(Nc2nccc(-c3cncc(N4CCOCC4)c3)n2)cc1OC	TEAD-YAP block 47
CN(C(=O)c1coc(=O)c2ccccc12)c1ccccc1F	none
COc1cc(OC)cc(-c2cc3nc(C)c(CCC(=O)O)c(C)n3n2)c1	TEAD-YAP block 56
O=C(O)c1ccc(CN2CCN(c3ccc([N+](=O)[O-])cc3)CC2)cc1	none
C=CCOC(=O)C1C(=O)CC(C)(O)C(C(=O)OCC=C)C1c1ccc(C)cc1 (centres undefined)	none
N=c1sc2c(n1CC(=O)c1ccc(F)cc1)CCCC2	TEAD-YAP block 56
NC(=O)c1cccc(Nc2nccc(-c3cccc(Nc4ccccc4)c3)n2)c1	none
COc1ccccc1NC(=S)NC(=O)c1ccccc1OC	TEAD-YAP block 39
Nc1c(C(=O)Nc2ccc(Oc3ccccc3)cc2)nnn1Cc1ccccc1	none
N#Cc1c(-c2ccccc2)nc(SCC(=O)Nc2nc(-c3ccccc3)cs2)[nH]c1=O	none
C#CCOc1ccc(/C=C2/SC(=S)N(CCC(=O)O)C2=O)cc1	TEAD-YAP block 58
COc1cccc(C2(O)CCN(C(=O)c3ccc4c(c3)OCO4)CC2)c1	none
COc1ccc(CCNc2nc(NC3CCN(Cc4ccccc4)CC3)nc3c2ncn3C2CCCCC2)cc1	none
CCc1ccc(-c2nc(CSCC(=O)N3CCN(c4ccccn4)CC3)c(C)o2)cc1	TEAD-YAP block 35
O=[N+]([O-])c1ccc(NC(c2ccco2)c2ccc3cccnc3c2O)cc1 (centres undefined)	MITF inh 58, TEAD-YAP block 70
c1cc(-c2ccc3cnc(Nc4ccc(-n5cnc(N6CCOCC6)n5)cc4)nc3c2)[nH]n1	FBW7 act 13.3
Cc1ccc(C(=O)NCc2ccco2)c(NCc2cccnc2)n1	none
COc1cc(/C=C2\NC(=S)NC2=O)cc(OC)c1O	none
CCCSC1=C(C#N)C(c2ccc3c(c2)OCO3)CC(=O)N1 (centres undefined)	none
COc1cc(-c2cc3cc([N+](=O)[O-])ccc3oc2=O)c([N+](=O)[O-])cc1OC	none
CC1=C(C(=O)OCCc2ccccc2)C(c2ccccc2)NC(=O)N1 (centres undefined)	none
O=C(CSCc1c(Cl)cccc1Cl)N1CCOCC1	none
O=C(COc1ccc(Cl)cc1[N+](=O)[O-])Nc1nccs1	none
O=c1cnnc(N/N=C/c2c(O)ccc3ccccc23)[nH]1	MITF inh 117, TEAD-YAP block 88
CC1=C(C#N)C(c2ccccc2Cl)C2=C(CC(c3ccccc3)CC2=O)N1 (centres undefined)	TEAD-YAP block 32.7
COc1ccc2nc(NC(=O)c3ccco3)sc2c1	TEAD-YAP block 41.8
O=C(CSc1nnnn1-c1ccccc1)Nc1cccc(NC(=O)C23CC4CC(CC(C4)C2)C3)c1	TEAD-YAP block 71.6
O=C1ON=C(c2ccccc2)/C1=C\c1ccc(O)cc1	MITF inh 59
COCC(C)n1c(C)cc(C(=O)COC(=O)c2cccn2C)c1C (centres undefined)	TEAD-YAP block 66.8
C=CCSc1nc(CC)nc2c1c(=O)n(C)c(=O)n2C	none
CN(C)S(=O)(=O)Nc1ccc(N2CCC(NCCc3ccncc3)CC2)cc1	none
COc1ccc(S(=O)(=O)Nc2cc(Cl)ccc2OC)cc1	TEAD-YAP block 61
CCOCCn1cnc2sc(C(=O)Nc3nc4ccccc4s3)c(C)c2c1=O	TEAD-YAP block 49
CC(=O)N1CCN(Cc2ccc3c(c2)CN(C(=O)Cc2cccc(F)c2)CCO3)CC1	none
COc1ccc(S(=O)(=O)N2c3ccc(Br)cc3C(C)=CC2(C)C)cc1	TEAD-YAP block 55
COc1ccc(/C=C2\SC(=Nc3ccc(O)cc3)NC2=O)cc1	none
O=C1CCCN1CCCNc1nc(Nc2cnccn2)nc2c1ncn2-c1ccsc1	TEAD-YAP block 75
Cc1ccc(CNC(=O)c2sc3ncnc(N4CCCCCC4)c3c2C)o1	none
CCC1CCCCN1c1ncnc2sc(C)cc12 (centres undefined)	none
CNc1c([N+](=O)[O-])cnc2c1c(=N)nc1ccccn12	none

Bioassay records: PubChem BioAssay, The Scripps Research Institute Molecular Screening Center
